# Laboratory results: PubChem BioAssay (Tox21)
# Inconclusive results are not listed. A number with no mark means an inactive call. Calls come from the whole dose curve; as a rule, active = well fitted cell-killing curve with a large enough effect in the repeat runs; inconclusive = weak or mixed curves, or effect the other way; inactive = flat fitted curve, though single readings scatter.
# Assay: qHTS assay to identify small molecule agonists of the sonic hedgehog signaling (Shh) pathway - cell viability counter screen (AID 1259366); note: nearly all actives have a fitted effect of over 50% in size
# Conditions: NIH/3T3 Gli1-Luc viability, CellTiter-Fluor, 24 h; series mostly up to 92.4 µM; viability change, negative = cytotoxic: at the top concentration
# From the text: National Center for Advancing Translational Sciences [NCATS]
# NIH Chemical Genomics Center [NCGC]
# U.S. Environmental Protection Agency [EPA]
# National Institutes of Environmental Health Sciences [NIEHS]
# National Toxicology Program [NTP]
# U.S. Food and Drug Administration [FDA]
# The sonic hedgehog (Shh) pathway is essential for normal embryonic development. Dysregulation of the Shh pathway can cause severe developmental defects in organs. Therefore chemicals that interfere with the pathway are potential developmental toxicants. A cell line designated 3T3Gli1-Luc (DMB/OARSA/CFSAN/FDA, Laurel, MD), a NIH/3T3 derived clone containing stably integrated Gli1-Luc reporter is used to detect chemical interference of the Shh pathway, by changes in the expression of the firefly Luc gene under the control of the Gli1 transcriptional response element. This cell line was used to screen Tox21 libraries for identifying and prioritizing the potential developmental toxicants that interfere Shh pathway. The cytotoxicity of the compounds was tested in parallel by measuring the cell viability using CellTiter-Fluor assay system (Promega, Madison, WI) in the same wells.
# Tox21 Assay Protocol Summary:
# 3T3 Gli1-Luc cells were dispensed at 2,000 per well in 5uL of culture medium into white solid bottom 1536-well plates (Greiner Bio-One, Monroe, NC) using a Multidrop Combi (Thermo Scientific, Waltham, MA) dispenser. The assay plates were incubated at 37 C and 5% CO2 for 4hr, and then 23nL of compounds dissolved in DMSO and positive control were transferred using a Pintool station (Wako, San Diego, CA). The assay plates were incubated at 37C and 5% CO2 for 24hr. For viability read, after 23hr of compound treatment, 1uL of CellTiter-Fluor reagent (Promega Corporation, Madison, WI) was added to each well of the assay plates using Flying Reagent Dispenser (FRD, Aurora Discovery, San Diego, CA) and incubated the assay plates at 37C for 1hr. The fluorescence signal was quantified using a ViewLux plate reader (Perkin Elmer, Shelton, CT).
# % is set by controls: 0 for no effect and ±100 for the full control effect.
row,Structure (SMILES),"viability change, negative = cytotoxic"
1,CC1(C)[C@H]2CC[C@](C)(C2)[C@H]1O,4.29%
2,C[C@]12CCC(=O)C=C1CC[C@H]1[C@@H]3CC[C@](O)(C(=O)CO)[C@@]3(C)C[C@H](O)[C@@]12F,5.08% [at 42.5 µM]
3,COCCc1ccccn1,-6.88% [at 42.5 µM]
4,COc1cc2c(cc1OC)C(=O)C(CC1CCN(Cc3ccccc3)CC1)C2 (stereo not given),17.6% [at 42.5 µM]
5,CC(=O)CC(=O)Nc1ccc(C)cc1C,-1%
6,CC(C)Nc1ccccc1,1.95%
7,CC(C)=CCC/C(C)=C/COC=O,1.63%
8,COC(=O)CCCCC(=O)O,5.1%
9,OC[C@H]1O[C@@H](O[C@@H]2[C@@H](CO)O[C@](O)(CO)[C@H]2O)[C@H](O)[C@@H](O)[C@H]1O,-2.81% [at 42.5 µM]
10,CC1CCc2c(N3CCC(O)CC3)c(F)cc3c(=O)c(C(=O)O)cn1c23 (stereo not given),-4.39% [at 42.5 µM]
11,CC(=O)C(C)O (stereo not given),5.09%
12,C=CCCCCCCCC,-2.02%
13,c1ccc(-c2nn[nH]n2)cc1,1.4%
14,C[C@@H](O)C(=O)O,-3.05%
15,CCC(C)C(=O)OCCc1ccccc1 (stereo not given),5.86%
16,Cc1c(NC(=O)c2cccnc2)c(=O)n(-c2ccccc2)n1C,4.84% [at 42.5 µM]
17,O=C1CCCCO1,2.48%
18,CC(C)[C@H]1CC[C@H](C)C[C@@H]1O,1.4%
19,CCOC(=O)CC1(C)OCC(C)O1 (stereo not given),7.39%
20,C=C(C)[C@@H]1CC=C(C)CC1,-5.34%

row,Structure (SMILES),"viability change, negative = cytotoxic"
1,NCc1ccc(S(N)(=O)=O)cc1,4.14% [at 42.5 µM]
2,Nc1nc(-c2ccccc2)c(Br)c(=O)[nH]1,-10.8% [at 42.5 µM]
3,[O]=[Mo](=[O])=[O],1.33% [at 19 µM]
4,O=C(CCCl)NCCc1ccccc1,0.422% [at 42.5 µM]
5,Cc1c(C(=O)c2c[nH]n(C)c2=O)ccc(S(C)(=O)=O)c1C1=NOCC1,7.4% [at 42.5 µM]
6,C#CCN[C@@H]1CCc2ccccc21,4.22% [at 42.5 µM]
7,Cc1cc(-c2ccccc2)nnc1NCCN1CCOCC1,-5.72% [at 42.5 µM]
8,CC1(C)Cc2cccc(N)c2O1,2.19%
9,CC1OCCC1=O (stereo not given),9.77%
10,CC1CC(=O)CC(C)(C)C1 (stereo not given),11.2%
11,CC(C)OC(=O)CCC(=O)OC(C)C,-1.77%
12,CC(C)C1OCCN1CCOC(=O)NCCCCCCNC(=O)OCCN1CCOC1C(C)C (stereo not given),-0.496%
13,CC(C)(CO)C(O)C(=O)NCCCO (stereo not given),-0.0943%
14,O=C(O)CSCC(=O)NC1CCSC1=O (stereo not given),5.48% [at 42.5 µM]
15,CC(=O)O[Si](C)(OC(C)=O)OC(C)=O,-2.87%
16,CC(C)OC(=O)OCOP(=O)(CO[C@H](C)Cn1cnc2c(N)ncnc21)OCOC(=O)OC(C)C,-12.7% [at 42.5 µM]
17,N#Cc1ccccc1O,-0.285%
18,c1ccc2cnccc2c1,1.15%
19,CC(C)C[C@@H]1[C@H](c2ccccc2)OC(=O)N1CCCN1CCCCCC1,-16.2% [at 42.5 µM]
20,CCCC(=O)OC/C=C(\C)CCC=C(C)C,-3.54%
